Measurements reported in PubChem BioAssay (NCI).
About 79,000 compounds went through this panel and 15% of them were active in at least one assay; those are over-represented in the sample as a whole. Active and inactive are the calls of the source. Rule as the data show it: active = growth inhibition above about 70%; inactive = the rest.

Assay: NCI Yeast Anticancer Drug Screen. Data for the rad14 strain (AID 159);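 also: 0% = growth of vehicle-treated control cultures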
Conditions: S. cerevisiae rad14 strain growth inhibition, hits give high values
Description: Growth inhibition of yeast strains with defined genetic alterations is measured as a screen for potential anti-cancer activity. Selected strains with alterations in DNA damage repair or cell cycle control were exposed to compounds and growth inhibition was measured relative to vehicle treated controls. The strain used in this assay is rad14

Measured: growth inhibition

O=c1[nH]c(=O)n(CCCO)cc1F
inactive: at 1.2 µM -29% | at 3.7 µM -19% | at 11.0 µM -20% | at 33.0 µM -26% | at 100.0 µM -30%

CN(NC(=O)/C(=C/C=C/c1ccccc1)NC(=O)c1ccccc1)C1=C(Cl)C(=O)[N+](c2ccccc2)=CC1
inactive: at 1.2 µM -1% | at 3.7 µM -4% | at 11.0 µM 2% | at 33.0 µM 13% | at 100.0 µM 29%

O=C(O)/C=C\C(=O)NNc1ccc(Br)cc1
inactive: at 1.2 µM 4%
active: at 3.7 µM 99% | at 11.0 µM 99% | at 33.0 µM 99% | at 100.0 µM 99%

C#CC1=CC(=O)C(OC)=CC1=O
inactive: at 1.2 µM 12% | at 3.7 µM 21%
active: at 11.0 µM 82% | at 33.0 µM 99% | at 100.0 µM 99%

Cc1c2ccncc2c(C)c2c1oc1ccccc12
inactive: at 1.2 µM 5% | at 3.7 µM 29% | at 11.0 µM 48%
active: at 33.0 µM 93% | at 100.0 µM 98%

CC(O)CN1C(=O)c2cccc3cc([N+](=O)[O-])cc(c23)C1=O (stereo not given)
inactive: at 1.2 µM 2% | at 3.7 µM 12% | at 11.0 µM 14% | at 33.0 µM 19% | at 100.0 µM 21%

CCCCCCCCCC/C=C\CC(=O)O
inactive: at 1.2 µM 0% | at 3.7 µM 1% | at 11.0 µM 9% | at 33.0 µM 33%
active: at 100.0 µM 99%

Oc1ccc(Br)cc1C=Nc1cccc(C(F)(F)F)c1
inactive: at 1.2 µM 6% | at 3.7 µM 13%
active: at 11.0 µM 91% | at 33.0 µM 97% | at 100.0 µM 97%
